In PubChem BioAssay one finds composite z-score and z-score data, which are given here for six compounds.

For assay [1], the system named is PRMT1 (protein arginine N-methyltransferase 1). The assay is described as follows: PRMT1 binders on small-molecule microarrays, primary screen, biochemical, small-molecule microarray, 635 nm fluorescence (AID 1088).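 Note: binding of Prmt1 protein to compounds spotted on small-molecule microarray slides.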 As to conditions: small-molecule microarray binding, higher = more signal.
The nature of assay [2]: yeast growth modulation, basal conditions, primary screen, YJM789 clinical isolate, OD600, 24 h (AID 1089).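 Note: growth of clinical yeast isolate S. cerevisiae YJM 789 seeded 1000 cells per well; test concentration not given here.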 Conditions: S. cerevisiae YJM789 growth, higher = more signal, called active from +8 up or from −8 down.
A short description of assay [3]: fission yeast growth modulation, primary screen, strain 972, OD600, 24 h, no modulator (AID 1090).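 Note: basal condition with compound alone and no growth modifier present; test concentration not given here.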 Conditions: S. pombe 972 growth, higher = more signal, called active from +8 up or from −8 down.
A short description of assay [4]: S. cerevisiae growth modulation with rapamycin, primary screen, strain BY4716, OD600, 96 h (AID 1091). Note: test concentration not given here. Conditions: higher = more signal, called active from +8 up or from −8 down.
In assay [5] the target is Torsin-1A-interacting protein 2 (Homo sapiens) (UniProt Q8NFQ8). Nature of the assay: LULL1 binders on small-molecule microarray, primary screen, cell lysate, human LULL1 lysate, 635/667 nm fluorescence (AID 1092).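 Note: probe is lysate of COS7 cells overexpressing human LULL1; score merges per-feature 667 nm fluorescence with signal-to-noise.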 As to conditions: hLULL1 lysate binding, 635 nm fluorescence, higher = more signal.
Torsin-1A-interacting protein 2 (Homo sapiens), sequence (Q8NFQ8 whole entry, looked up): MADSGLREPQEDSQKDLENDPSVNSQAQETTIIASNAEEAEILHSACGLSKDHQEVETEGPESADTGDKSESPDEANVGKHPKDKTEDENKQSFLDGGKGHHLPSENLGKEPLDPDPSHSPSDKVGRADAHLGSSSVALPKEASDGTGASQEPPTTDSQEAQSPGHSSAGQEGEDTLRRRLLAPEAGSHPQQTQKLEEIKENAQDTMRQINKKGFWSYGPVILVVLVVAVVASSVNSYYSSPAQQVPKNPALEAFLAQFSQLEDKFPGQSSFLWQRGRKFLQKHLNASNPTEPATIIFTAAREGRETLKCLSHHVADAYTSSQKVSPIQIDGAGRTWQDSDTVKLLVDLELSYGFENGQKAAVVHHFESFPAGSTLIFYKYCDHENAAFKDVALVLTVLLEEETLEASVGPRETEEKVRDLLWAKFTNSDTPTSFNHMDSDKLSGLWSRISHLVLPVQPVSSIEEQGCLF
A short description of assay [6]: E. coli growth modulation, two-sided OD650, primary screen, E. coli filamentation project, strain DRC41, 24 h (AID 1093).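 Note: MC1000 strain lacking acrAB efflux and sulA so SOS filamentation is blocked; test concentration not given here.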 Conditions: OD650, 24 h, higher = more signal, called active from +8 up or from −8 down.
Assay [7] in a line: small-molecule microarray binders of probe aLefty2, primary screen, biochemical, biotinylated probe, 635/667 nm fluorescence (AID 1094).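 Note: score merges spot fluorescence near 667 nm with spot signal-to-noise ratio.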 Conditions: higher = more signal.
The subject of assay [8] is Noggin (protein binding on small-molecule microarray). The assay is described as follows: Noggin binders on small-molecule microarray, primary screen, biochemical, 635/667 nm fluorescence (AID 1095).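 Note: score merges 667 nm feature fluorescence with signal to noise over triplicate slides.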 Conditions: 635 nm fluorescence, higher = more signal.
Assay [9] has as its target Neurogenic locus notch homolog protein 3 (Homo sapiens) (UniProt Q9UM47). Nature of the assay: NOTCH3 binders on small-molecule microarray, primary screen, biochemical, 635/667 nm fluorescence (AID 1096). As to conditions: NOTCH3 binding, 635 nm fluorescence, higher = more signal.
The nature of assay [10]: small-molecule microarray binders of probe aEGFR, primary screen, biochemical, biotinylated probe, 635/667 nm fluorescence (AID 1097).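 Note: probe is a biotinylated anti-EGFR antibody binding compounds printed on slides; score combines fluorescence near 667 nm and signal to noise of each spot.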 As to conditions: higher = more signal.
Assay [11] deals with Plasmodium falciparum Sir2 (PF13_0152, Sir2A). Nature of the assay: pfSir2 binders on small-molecule microarrays, primary screen, biochemical, small-molecule microarray, 635 nm fluorescence (AID 1098).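 Note: score merges spot fluorescence intensity with its signal-to-noise ratio.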 As to conditions: small-molecule microarray binding, fluorescence 635 nm; higher = more signal.
A short description of assay [12]: small-molecule microarray binders of probe aDKK1, primary screen, biochemical, biotinylated probe, 635/667 nm fluorescence (AID 1099).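 Note: score merges 667nm spot fluorescence with signal to noise across triplicate slides; reference of the scale not given here.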 Conditions: higher = more signal.
A short description of assay [13]: small-molecule microarray binders of probe aCHRDL2, primary screen, biochemical, biotinylated probe, 635/667 nm fluorescence (AID 1100). As to conditions: higher = more signal.
The nature of assay [14]: splicing luciferase reporter signal modulators, primary screen, spliceosome inhibition project, cell-based, HEK293, splice +/- reporter (AID 1101).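 Note: HEK293 cells carrying a splicing-competent luciferase reporter gene; test concentration not given here.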 Conditions: luminescence, 24 h, higher = more signal, called active from +8 up or from −8 down.
Assay [15] has as its target Fibroblast growth factor 10 (Homo sapiens) (UniProt O15520). Nature of the assay: FGF10 binders on small-molecule microarrays, primary screen, biochemical, small-molecule microarray, 635 nm fluorescence (AID 1102). As to conditions: FGF10 binding, fluorescence 635 nm, higher = more signal.
Assay [16] deals with glycogen synthase kinase-3 (GSK3A per assay name; protocol says GSK3B). The assay is described as follows: GSK3 binders on small-molecule microarrays, primary screen, biochemical, small-molecule microarray, 635 nm fluorescence, GSK3A (AID 1103). Note: the record names both GSK3A and GSK3B. As to conditions: small-molecule microarray binding, fluorescence 635 nm; higher = more signal.
Assay [17] addresses Epidermal growth factor receptor (Homo sapiens) (UniProt P00533). Nature of the assay: EGFR binders on small-molecule microarrays, primary screen, biochemical, small-molecule microarray, 635 nm fluorescence (AID 1104).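 Note: score merges 667 nm emission intensity with spot signal to noise over triplicate slides.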 As to conditions: EGFR binding, higher = more signal.
Assay [18] addresses Follistatin-related protein 3 (Homo sapiens) (UniProt O95633). The assay is described as follows: FSTL3 binders on small-molecule microarrays, primary screen, biochemical, small-molecule microarray, 635 nm fluorescence (AID 1105).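 Note: score merges emission near 667 nm and signal to noise per printed spot across three slides.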 Conditions: FSTL3 binding, higher = more signal.
Assay [19] concerns the target Dickkopf-related protein 1 (Homo sapiens) (UniProt O94907). The assay is described as follows: DKK1 binders on small-molecule microarrays, primary screen, biochemical, small-molecule microarray, 635 nm fluorescence scan (AID 1106).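 Note: score merges emission near 667 nm with signal to noise over three replicate slides.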 Conditions: DKK1 binding, higher = more signal.
The subject of assay [20] is Inhibin beta A chain (activin A). Nature of the assay: INHBA (activin A) binders on microarrays, primary screen, biochemical, small-molecule microarray, 635 nm fluorescence scan (AID 1107).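 Note: mouse activin A protein probed at 4.33 µg/mL on printed slides; score merges bound-protein fluorescence near 667 nm with spot signal-to-noise.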 Conditions: small-molecule microarray binding, higher = more signal.

Activity calls are given as the source filed them.

Epidermal growth factor receptor (Homo sapiens), sequence (P00533 whole entry, looked up): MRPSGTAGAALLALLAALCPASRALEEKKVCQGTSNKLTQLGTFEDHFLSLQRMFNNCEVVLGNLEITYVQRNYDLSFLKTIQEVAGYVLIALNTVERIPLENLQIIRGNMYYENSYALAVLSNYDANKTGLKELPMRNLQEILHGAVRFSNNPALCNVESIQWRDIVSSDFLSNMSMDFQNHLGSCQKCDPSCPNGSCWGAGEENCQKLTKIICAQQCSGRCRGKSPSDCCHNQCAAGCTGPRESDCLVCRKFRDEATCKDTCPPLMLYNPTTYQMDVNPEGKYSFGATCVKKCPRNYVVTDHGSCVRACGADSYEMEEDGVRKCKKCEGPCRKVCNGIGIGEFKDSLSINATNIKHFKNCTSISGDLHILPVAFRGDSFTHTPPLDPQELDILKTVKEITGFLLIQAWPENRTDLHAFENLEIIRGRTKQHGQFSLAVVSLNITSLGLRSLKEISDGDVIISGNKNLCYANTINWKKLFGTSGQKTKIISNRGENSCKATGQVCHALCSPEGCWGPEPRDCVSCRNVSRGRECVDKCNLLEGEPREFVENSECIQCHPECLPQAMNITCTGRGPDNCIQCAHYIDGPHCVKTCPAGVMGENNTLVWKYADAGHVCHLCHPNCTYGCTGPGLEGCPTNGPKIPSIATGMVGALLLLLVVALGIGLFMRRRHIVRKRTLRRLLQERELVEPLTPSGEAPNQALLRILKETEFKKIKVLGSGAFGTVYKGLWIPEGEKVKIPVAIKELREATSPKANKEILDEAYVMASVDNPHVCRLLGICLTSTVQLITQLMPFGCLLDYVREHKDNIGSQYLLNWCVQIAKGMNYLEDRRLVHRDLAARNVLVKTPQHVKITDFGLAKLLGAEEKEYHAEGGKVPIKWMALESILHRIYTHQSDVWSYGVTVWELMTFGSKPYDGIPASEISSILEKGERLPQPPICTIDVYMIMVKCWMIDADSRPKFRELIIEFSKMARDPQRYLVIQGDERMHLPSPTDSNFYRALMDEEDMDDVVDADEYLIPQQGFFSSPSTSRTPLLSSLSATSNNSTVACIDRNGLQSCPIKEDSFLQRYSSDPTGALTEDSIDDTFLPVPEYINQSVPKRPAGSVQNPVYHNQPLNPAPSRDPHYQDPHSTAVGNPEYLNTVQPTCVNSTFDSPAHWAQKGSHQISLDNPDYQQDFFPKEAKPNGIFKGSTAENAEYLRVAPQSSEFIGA
Fibroblast growth factor 10 (Homo sapiens), sequence (O15520 whole entry, looked up): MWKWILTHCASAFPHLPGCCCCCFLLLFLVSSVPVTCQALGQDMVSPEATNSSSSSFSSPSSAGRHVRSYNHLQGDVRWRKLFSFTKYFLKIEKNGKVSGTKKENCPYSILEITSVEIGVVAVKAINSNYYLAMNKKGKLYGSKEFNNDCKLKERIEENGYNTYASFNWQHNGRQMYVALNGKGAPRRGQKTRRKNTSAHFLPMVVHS
Dickkopf-related protein 1 (Homo sapiens), sequence (O94907 whole entry, looked up): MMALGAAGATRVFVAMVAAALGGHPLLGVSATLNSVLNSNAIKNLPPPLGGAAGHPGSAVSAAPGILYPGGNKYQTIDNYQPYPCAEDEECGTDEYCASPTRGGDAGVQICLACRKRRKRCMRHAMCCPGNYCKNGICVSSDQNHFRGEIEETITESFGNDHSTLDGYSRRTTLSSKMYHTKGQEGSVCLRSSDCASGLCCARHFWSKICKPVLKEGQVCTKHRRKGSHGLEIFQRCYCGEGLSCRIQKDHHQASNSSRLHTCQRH
Neurogenic locus notch homolog protein 3 (Homo sapiens), sequence (Q9UM47 whole entry, looked up): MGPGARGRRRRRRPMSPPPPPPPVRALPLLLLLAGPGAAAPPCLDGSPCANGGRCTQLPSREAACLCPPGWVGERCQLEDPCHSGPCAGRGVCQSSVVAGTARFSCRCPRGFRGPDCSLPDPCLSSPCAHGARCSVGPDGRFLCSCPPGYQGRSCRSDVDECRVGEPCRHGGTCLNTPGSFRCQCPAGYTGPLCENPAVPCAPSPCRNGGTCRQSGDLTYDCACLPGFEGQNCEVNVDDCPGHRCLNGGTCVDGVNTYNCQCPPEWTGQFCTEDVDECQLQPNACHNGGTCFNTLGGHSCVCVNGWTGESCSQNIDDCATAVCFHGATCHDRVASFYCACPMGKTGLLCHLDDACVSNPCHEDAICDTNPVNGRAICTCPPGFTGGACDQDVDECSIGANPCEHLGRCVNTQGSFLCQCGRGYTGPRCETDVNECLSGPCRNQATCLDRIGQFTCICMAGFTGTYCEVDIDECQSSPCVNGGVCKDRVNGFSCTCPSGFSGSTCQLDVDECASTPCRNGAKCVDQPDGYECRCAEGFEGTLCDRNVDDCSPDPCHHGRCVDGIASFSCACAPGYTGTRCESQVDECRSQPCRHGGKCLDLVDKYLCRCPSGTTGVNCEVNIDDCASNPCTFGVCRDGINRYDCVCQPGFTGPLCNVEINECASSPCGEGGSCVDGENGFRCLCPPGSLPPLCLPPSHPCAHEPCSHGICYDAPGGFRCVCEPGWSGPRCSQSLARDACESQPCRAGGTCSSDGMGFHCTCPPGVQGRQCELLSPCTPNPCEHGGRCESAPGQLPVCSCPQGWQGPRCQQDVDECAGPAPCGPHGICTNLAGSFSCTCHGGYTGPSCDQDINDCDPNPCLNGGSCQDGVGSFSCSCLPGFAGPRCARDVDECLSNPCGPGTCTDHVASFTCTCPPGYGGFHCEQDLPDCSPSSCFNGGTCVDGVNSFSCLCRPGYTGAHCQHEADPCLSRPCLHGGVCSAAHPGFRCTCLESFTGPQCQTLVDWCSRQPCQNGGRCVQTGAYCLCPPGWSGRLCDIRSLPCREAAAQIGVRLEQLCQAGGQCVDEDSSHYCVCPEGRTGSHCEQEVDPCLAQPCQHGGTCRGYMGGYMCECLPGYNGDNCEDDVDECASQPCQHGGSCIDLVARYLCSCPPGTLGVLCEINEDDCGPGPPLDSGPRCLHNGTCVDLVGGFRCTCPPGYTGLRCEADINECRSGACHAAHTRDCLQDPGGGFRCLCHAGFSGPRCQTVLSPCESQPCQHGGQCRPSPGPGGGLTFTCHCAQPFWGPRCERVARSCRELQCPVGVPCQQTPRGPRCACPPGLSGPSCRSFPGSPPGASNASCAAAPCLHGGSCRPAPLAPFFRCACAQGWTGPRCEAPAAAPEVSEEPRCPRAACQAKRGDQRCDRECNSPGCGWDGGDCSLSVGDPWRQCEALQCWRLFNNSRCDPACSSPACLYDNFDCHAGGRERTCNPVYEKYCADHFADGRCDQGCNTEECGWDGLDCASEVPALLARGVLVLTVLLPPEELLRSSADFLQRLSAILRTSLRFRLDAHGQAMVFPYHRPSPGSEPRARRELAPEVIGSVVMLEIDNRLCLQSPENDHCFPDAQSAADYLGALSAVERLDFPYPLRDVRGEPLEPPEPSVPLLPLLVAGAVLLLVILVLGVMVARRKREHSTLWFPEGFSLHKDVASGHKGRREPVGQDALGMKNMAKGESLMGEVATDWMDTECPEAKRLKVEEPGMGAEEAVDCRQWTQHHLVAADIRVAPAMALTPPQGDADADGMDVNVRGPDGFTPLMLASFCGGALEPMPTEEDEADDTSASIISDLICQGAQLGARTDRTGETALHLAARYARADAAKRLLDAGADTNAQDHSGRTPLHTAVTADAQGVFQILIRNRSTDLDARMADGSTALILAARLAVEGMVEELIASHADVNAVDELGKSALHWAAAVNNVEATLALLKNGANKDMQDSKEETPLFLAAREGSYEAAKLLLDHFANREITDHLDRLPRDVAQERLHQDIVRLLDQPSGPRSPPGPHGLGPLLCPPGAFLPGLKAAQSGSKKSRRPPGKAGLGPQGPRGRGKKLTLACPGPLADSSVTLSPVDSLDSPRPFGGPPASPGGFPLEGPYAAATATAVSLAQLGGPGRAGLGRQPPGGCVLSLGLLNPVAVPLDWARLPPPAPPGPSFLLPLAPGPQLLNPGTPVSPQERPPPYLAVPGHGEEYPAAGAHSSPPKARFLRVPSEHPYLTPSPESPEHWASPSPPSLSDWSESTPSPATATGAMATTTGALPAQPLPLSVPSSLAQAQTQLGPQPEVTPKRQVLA
Follistatin-related protein 3 (Homo sapiens), sequence (O95633 whole entry, looked up): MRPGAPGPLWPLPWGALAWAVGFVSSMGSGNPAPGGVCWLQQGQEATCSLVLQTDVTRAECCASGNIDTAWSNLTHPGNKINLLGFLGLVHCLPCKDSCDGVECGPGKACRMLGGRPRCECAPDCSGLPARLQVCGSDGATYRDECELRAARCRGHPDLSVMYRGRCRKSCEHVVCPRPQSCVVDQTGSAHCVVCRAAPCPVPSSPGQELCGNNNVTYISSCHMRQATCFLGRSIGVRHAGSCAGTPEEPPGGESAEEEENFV

For `COCC1C2CC[C@H]3C(OCc4ccc(F)cc4C(F)(F)F)OC[C@]4(C)[C@H]3C2=C(CN4C(=O)OC(C)(C)C)[C@H](C)C1COC` (stereo not given in full), the composite z-score in [1] was 0.61; in [5], 3.48; in [7], 0.522; in assay [8] it was -0.761; in [9], 0.96; in [10], 0.0598. In addition, the composite z-score was found to be 1.45 in [11]; 1.04 in assay [12]; 1.23 in [13]; 0.189 in assay [15]; 0.366 in assay [16]; 0.0761 in assay [17]. For the same compound, the composite z-score in assay [18] worked out at 0.45; in [19] it was 0.202; in assay [20], 0.939. For the same compound, the z-score in assay [2] was -0.886 (inactive); in assay [3], 1.04 (inactive); in assay [4] it was -0.2 (inactive); in assay [6] it was -1.02 (inactive); in [14], -0.625 (inactive).

Take `CC(C)N1C(=O)c2ccccc2[C@](C)(C(=O)NC2CC2)[C@@H]1c1ccc(CO)cc1`: the composite z-score is 1.49 in assay [1]; 2.66 in [5]; -0.14 in [7]; 0.614 in assay [8]; 0.764 in [9]; -0.081 in [10]. The composite z-score is 0.173 in assay [11]; 0.0976 in assay [12]; 0.151 in [13]; 0.13 in [15]; 0.821 in [16]; -0.415 in assay [17]. Further, the values for the composite z-score in [18], in assay [19] and in assay [20] were 0.507, 0.33 and 0.926, respectively. Further, the z-score was -0.0975 (inactive) in [2]; 0.193 (inactive) in assay [3]; -0.699 (inactive) in [4]; 0.738 (inactive) in assay [6]; -0.0713 (inactive) in [14].

With `C=CCC(OC(C)=O)[C@@H]1[C@@H](N(Cc2cc3ccccc3o2)C(=O)c2ccc(C)cc2)c2cc(OCCCO)ccc2N1C(=O)c1ccc(-c2ccccc2)cc1` (stereo not given in full), the composite z-score in assay [1] was -0.486; in assay [5], 0.666; in assay [7], 0; in assay [8] it was 0.132; in [9] it was -0.217; in assay [10] it was -0.258. For the same compound, the composite z-score in assay [11] is -0.433; in assay [12] it was -0.228; in [13], 0.118; in [15], 0.161; in [16], -0.291; in [17], 0.0009. The composite z-score is 0.363 in [18], 0.111 in assay [19] and 1.32 in [20]. Besides, the z-score in [2] is -6.89 (inactive); in assay [3], -1.27 (inactive); in assay [4], -2.17 (inactive); in assay [6] it was -0.818 (inactive); in assay [14], -3.23 (inactive).

Consider `O=C1NC(=O)C2C1C=CC(C(O)c1cccs1)N2Nc1ccccn1` (stereo not given), for which the composite z-score in assay [1] was found to be 0.394; in [5], 1.12; in assay [7] it was 0.305; in [8], 0.0671; in [9], 0.242; in [10], 0.119. Further, the composite z-score in assay [11] was determined as 0.809; in assay [12], 0.53; in assay [13], 0.601; in assay [15], 0.797; in assay [16], 0.182; in assay [17], 0.727. In addition, the composite z-score in [18] was 0.292; in assay [19], 0.283; in [20], 0.538. The z-score was 0.378 (inactive) in assay [2]; -0.31 (inactive) in [3]; 0.206 (inactive) in assay [4]; -0.248 (inactive) in assay [6]; 0.566 (inactive) in assay [14].

`CO[C@H]1O[C@H](CO)[C@@H](OC(=O)Nc2ccc(C(F)(F)F)cc2)[C@H](OC(=O)Nc2ccccc2)[C@@H]1OC(=O)Nc1ccccc1`: the composite z-score was 1.54 in assay [1]; 3.11 in assay [5]; -0.0657 in [7]; 1.24 in assay [8]; 0.968 in assay [9]; -0.289 in assay [10]. For the same compound, the composite z-score in assay [11] was 1.02; in [12], -0.442; in assay [13], 0.144; in [15], 1.07; in [16], 1.23; in assay [17], 0.74. Moreover, the composite z-score in assay [18] was found to be 0.743; in assay [19], 0.295; in [20], 0.378. The z-score was 0.0975 (inactive) in assay [2]; 0.252 (inactive) in assay [3]; 0.168 (inactive) in [4]; -0.142 (inactive) in assay [6]; -0.577 (inactive) in [14].

In the case of `COCCCNC(=O)[C@@]1(C)c2ccccc2C(=O)N(Cc2ccccc2)[C@H]1c1ccc(CO)cc1`, the composite z-score in [1] is 1.46; in assay [5] it was 3.43; in assay [7] it was -0.11; in assay [8], -0.694; in assay [9], 0.0118; in assay [10] it was -0.168. For the same compound, the composite z-score is 1.43 in assay [11]; -0.0769 in [12]; 1.02 in assay [13]; -0.398 in assay [15]; -0.595 in assay [16]; -0.848 in assay [17]. Besides, the composite z-score in assay [18] is -1.03; in assay [19] it was -1.76; in assay [20], -0.79. Besides, the z-score is -0.21 (inactive) in [2]; -1.31 (inactive) in assay [3]; -0.0048 (inactive) in assay [4]; -0.336 (inactive) in [6]; -0.626 (inactive) in [14].
